Results filed as inconclusive are left out. Calls of active or inactive are those of the source. Calls come from the whole dose curve; as a rule, active = well fitted inhibition curve with a large enough effect; inconclusive = small, poorly fitted or top-dose-only effect; inactive = no such curve, though single readings can be large or run the other way.

Potency data for 35 molecules are collected here from PubChem BioAssay (NCATS).

The nature of test [1]: qHTS for Inhibitors of the Aldehyde Dehydrogenase Family (ALDH1A2, ALDH1A3, ALDH2, ALDH3A1) (AID 2061307; note: nearly all actives have a fitted effect of over 50% in size; for Potency: test system not described further here; potency is the fitted concentration of half-maximal effect). (In general: In qHTS, concentration-response curves come from the screen itself.)
Test [2] addresses Retinaldehyde dehydrogenase 3 (Homo sapiens) (UniProt P47895). Nature of the test: qHTS for Inhibitors of the Aldehyde Dehydrogenase Family (ALDH1A3) Confirmatory screens (AID 2061311). Note: nearly all actives have a fitted effect of over 60% in size. Note: potency is the fitted concentration of half-maximal effect.
The target is the same in test [3]. Kind of test: qHTS for Inhibitors of the Aldehyde Dehydrogenase Family (ALDH1A3) Primary screen (AID 2061315).
Test [4] addresses Aldehyde dehydrogenase 1A1 (Homo sapiens) (UniProt P00352). Nature of the test: qHTS for Inhibitors of the Aldehyde Dehydrogenase Family (ALDH1A1) Confirmatory screens (AID 2061316). Note: nearly all actives have a fitted effect of over 65% in size. Note: potency is the fitted concentration of half-maximal effect.
In test [5] the target is Retinal dehydrogenase 2 (Homo sapiens) (UniProt O94788). Kind of test: qHTS for Inhibitors of the Aldehyde Dehydrogenase Family (ALDH1A2) Confirmation screens (AID 2061314). Note: nearly all actives have a fitted effect of over 65% in size. Note: potency is the fitted concentration of half-maximal effect.

As for `Cc1ccc(CNc2ncnc3ccc(-c4ccc([C@@H](C)O)o4)cc23)o1`, the Potency result in test [1] and in test [3] was “inactive” each time. The Potency in test [2] was 12.7 µM (active); in test [4], 11.3 µM (active).
For `Cc1oc(-c2ccccc2F)nc1CS(=O)(=O)CC(=O)N1CCN(c2cccc(C(F)(F)F)c2)CC1`, the Potency result in test [1], in test [2], in test [5] and in test [4] was “inactive” in each case.
Consider `CC(=O)c1c(C)n(-c2cccc(Cl)c2)c2ccc(OC(=O)c3ccccc3)cc12`, for which the Potency result in test [1], in test [2], in test [5] and in test [4] was “inactive” throughout.
Turning to `Cc1ccsc1CN(C)c1ncnc2ccc(-c3oc(-c4ccccc4)nc3C)cc12`, the Potency in test [1] is 12.6 µM (active); in test [2] it was 14.1 µM (active). In test [3], the Potency result is “inactive”.
As to `Cc1cc(C)cc(-c2ccccc2C=O)c1`, the Potency entry in test [1], in test [2], in test [5] and in test [4] was “inactive” each time.
With `N#Cc1ccc(-c2ccc(CNc3ccc(N4CCOCC4)cc3)cn2)cc1`, the Potency in test [1] is 6.34 µM (active); in test [2], 12.7 µM (active); in test [4] it was 4.49 µM (active). The Potency entry in test [5] is “inactive”.
Take `CSCCC(NS(=O)(=O)c1ccc2c(c1)oc(=O)n2C)C(=O)N1CCN(c2ccc(C(C)=O)cc2)CC1` (stereo unspecified): the Potency entry in test [1], in test [2], in test [5] and in test [4] was “inactive” each time.
Consider `COc1ccc(-c2nc3ccccc3c(=O)n2Cc2ccccc2)cc1CNc1ccc(NC(C)=O)cc1`, for which the Potency in test [1] was 12.7 µM (active); in test [2], 11.3 µM (active); in test [5], 11.3 µM (active); in test [4], 11.3 µM (active).
On to `CC(=O)c1c(C)n(-c2ccc(Cl)cc2)c2ccc(OC(=O)COc3ccccc3)cc12`, for which the Potency entry in test [1], in test [2], in test [5] and in test [4] was “inactive” throughout.
On to `COc1ccc(-n2c(C)c(C(C)=O)c3cc(OC(=O)c4ccc(C)cc4)ccc32)cc1`, for which the Potency result in test [1], in test [2], in test [5] and in test [4] was “inactive” each time.
On to `Cc1ccc(S(=O)(=O)Nc2cnccc2C(=O)Nc2nc(-c3ccco3)cs2)cc1`, for which the Potency in test [1] is 7.98 µM (active); in test [2] it was 7.12 µM (active); in test [4], 0.798 µM (active). In addition, the Potency result in test [3] is “inactive”.
For the molecule `CC(=O)N1CCN(c2ccc(NCc3ccco3)cc2)CC1`, the Potency in test [1] was 4 µM (active); in test [2], 10.1 µM (active); in test [5] it was 14.2 µM (active); in test [4], 7.98 µM (active).
Turning to `Oc1cc2c(cc1CN1CCN(c3ncccn3)CC1)OCO2`, the Potency in test [1] is 7.12 µM (active); in test [2], 10.1 µM (active); in test [5], 2.01 µM (active); in test [4] it was 5.65 µM (active).
`CCn1cnc2c(Nc3ccc(CC(=O)N=C(N)N)cc3)nc(C#N)nc21`: the Potency entry in test [1], in test [2], in test [3] and in test [4] was “inactive” throughout.
For the molecule `CC(=O)c1ccc(NC(=O)c2cc(S(=O)(=O)N3CCOCC3)ccc2C)cc1`, the Potency entry in test [1] and in test [5] was “inactive” in each case.
Turning to `CN(Cc1ccc(-c2ccc(C#N)cc2)o1)c1ccc(N2CCN(C(=O)OC(C)(C)C)CC2)cc1`, the Potency in test [1] is 1.79 µM (active); in test [2], 11.3 µM (active); in test [4], 11.3 µM (active).
Regarding `O=C(Nc1cccc(Br)c1)c1cc(-c2ccc3c(c2)OCCO3)on1`, the Potency result in test [1], in test [5] and in test [4] was “inactive” throughout.
`Cc1ccnc(NC(=S)N2CCN(c3ccc(Cl)cc3Cl)CC2)c1`: the Potency entry in test [1] is “inactive”. Also, the Potency in test [5] is 11.3 µM (active); in test [4] it was 7.98 µM (active).
Turning to `CCc1nnc2sc(-c3ccc(C)c(NC(=O)c4ccc(-c5cccc(Cl)c5)o4)c3)nn12`, the Potency was 12.6 µM (active) in test [1] and 3.18 µM (active) in test [5].
As for `Cc1ccc(NC(=O)CSc2nc3ccccc3nc2N2CCOCC2)cc1`, the Potency in test [1] was 25.1 µM (active); in test [5], 2.29 µM (active).
For the molecule `C#CCOc1ccc(-c2no[n+]([O-])c2C#N)cc1`, the Potency in test [1] was 11.3 µM (active); in test [5] it was 7.98 µM (active). In addition, the Potency result in test [3] is “inactive”.
`CCc1ccc(-c2nn3c(C)nnc3s2)cc1NC(=O)c1ccc(-c2cccc(Cl)c2)o1`: the Potency is 25.1 µM (active) in test [1], 12.7 µM (active) in test [5] and 5.04 µM (active) in test [4]. For the same molecule, the Potency entry in test [3] was “inactive”.
With `Nc1ccccc1C(=O)NCc1ccco1`, the Potency entry in test [1] and in test [3] was “inactive” throughout.
On to `CCOC(=O)c1ccc(-c2ccc3ncnc(NCc4ccc(C)o4)c3c2)o1`, for which the Potency result in test [1] and in test [3] was “inactive” throughout. Moreover, in test [5], the Potency is 12.7 µM (active).
Consider `COC(=O)c1ccnc(NCc2ccc(O)c3ncccc23)c1`, for which the Potency in test [1] is 11.3 µM (active); in test [2] it was 7.12 µM (active); in test [4] it was 11.3 µM (active).
As for `O=C(NCCc1nc2ccccc2n1CCCc1ccccc1)C1CCCCC1`, the Potency entry in test [1], in test [5] and in test [3] was “inactive” each time.
For `CCOC(=O)Cn1c(=O)oc2cc(S(=O)(=O)N3CCN(c4ccc(Cl)cc4)CC3)ccc21`, the Potency entry in test [1], in test [2] and in test [4] was “inactive” throughout.
As to `O=C(NCc1ccc2c(c1)OCO2)c1csc(N2CCN(c3ccc(F)cc3)CC2)n1`, the Potency in test [1] is 0.708 µM (active); in test [4], 4.47 µM (active). Moreover, the Potency entry in test [5] is “inactive”.
Turning to `Cc1nnc2ccc(N3CCC(NC(=O)c4cccc(C(F)(F)F)c4)CC3)nn12`, the Potency entry in test [1], in test [2] and in test [4] was “inactive” in each case.
Take `O=C(Nc1cccc(Cc2ccccc2)c1)c1ccc(-c2cccc([N+](=O)[O-])c2)o1`: the results for the Potency in test [1] and in test [5] were 25.2 µM (active) and 12.7 µM (active), respectively. In addition, in test [3], the Potency result was “inactive”.
In the case of `CCc1ccc(-n2c(=O)c3cccnc3n2CC(=O)N(CC)c2cccc(C)c2)cc1`, the Potency result in test [1] is “inactive”. Also, the Potency is 28.2 µM (active) in test [2] and 11.5 µM (active) in test [4].
Turning to `Cc1cccc(NC(=O)N2CC(Oc3ccc(-c4nc(C)no4)cc3)C2)c1`, the Potency in test [1] is 3.24 µM (active). Further, the Potency entry in test [5] and in test [4] was “inactive” throughout.
Consider `CC(=O)Nc1sc2c(c1-c1ccc(N3CCN(C)CC3)cc1)CCNC2`, for which the Potency result in test [1], in test [2] and in test [4] was “inactive” in each case.
On to `O=C(NCC(=O)N1CCC(c2ccccc2)CC1)c1cccc(-c2ccc(C(F)(F)F)cc2)c1`, for which the Potency entry in test [1], in test [2] and in test [4] was “inactive” each time.
As for `CC(=O)Nc1sc2c(c1-c1ccco1)CCNC2`, the Potency entry in test [1] and in test [3] was “inactive” each time. In addition, the values for the Potency in test [5] and in test [4] were 17.9 µM (active) and 25.2 µM (active), respectively.
